Results: PubChem BioAssay (EPA / NIEHS)
Values joined by “and” are separate entries in the source; they are usually repeats but may differ in a detail not shown here. Equal values may be shown once. Records with an inconclusive call do not appear. Active and inactive are the calls of the source. Rule for the calls, unless noted: active = hit-call score of the fitted dose curve at least 0.9, where 1 is the maximum; inactive = score below 0.9.

Assays:
TTR (gene 7276) = assay: CCTE_GLTED_hTTR_0.125uM: CCTE's human Transthyretin (hTTR) Inhibition Assay, with 0.125uM TTR, Great Lakes Toxicology and Ecology Division (GLTED) Lab (AID 2284431);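 note: hits lower the fluorescence signal relative to DMSO baseline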
Outline: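 Fluorescence (380 ex, 475 em) reported the ANSA probe remaining bound to 0.125uM human transthyretin. Chemicals were incubated with the protein for 2 hours; activity was scored as loss of signal against DMSO negative control.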

[1] = CCTE_Padilla_ZF_Score.Spine: CCTE's 144 Hour Post-fertilization zebrafish Assay Score for Spine Malformation, Padilla Lab (AID 2284407)
Outline: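 Wild-type zebrafish embryos, one per well in Hanks' solution, dosed at 6–8 hpf in sealed plates at 26C, 14:10 h light:dark; rinsed at 5 dpf. Two blinded assessors scored spinal defects by stereomicroscopy at 6 dpf; fitted versus DMSO.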

[2] = CCTE_Padilla_ZF_Score.Swim_bladder: CCTE's 144 Hour Post-fertilization zebrafish Assay Score for Swim Bladder Malformation, Padilla Lab (AID 2284408)
Outline: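 Wild-type zebrafish embryos, one per well in 10% Hanks', dosed at 6–8 hpf, sealed, reared at 26C and rinsed at 5 dpf. Blinded assessors scored uninflated swim bladder by stereomicroscopy at 6 dpf, relative to DMSO.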

[3] = CCTE_Padilla_ZF_Score.Position: CCTE's 144 Hour Post-fertilization zebrafish Assay Score for Position, Padilla Lab (AID 2284409)
Outline: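 Wild-type zebrafish embryos (with chorions) exposed singly from 6–8 hpf in sealed wells of Hanks' solution at 26C, rinsed at 5 dpf. At 6 dpf, blinded assessors scored abnormal water-column position by brightfield stereomicroscopy, relative to DMSO.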

[4] = CCTE_Padilla_ZF_Score.Living: CCTE's 144 Hour Post-fertilization zebrafish Assay Score for Viability, Padilla Lab (AID 2284410);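 note: larval death at 6 dpf judged by absent heartbeat or coagulation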
Outline: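 Wild-type zebrafish embryos were exposed singly from 6–8 hpf in sealed wells of Hanks' solution at 26C, then rinsed at 5 dpf. At 6 dpf, blinded assessors scored mortality (no heartbeat or coagulation) by stereomicroscopy, fitted against DMSO.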

[5] = CCTE_Padilla_ZF_Score.Tail: CCTE's 144 Hour Post-fertilization zebrafish Assay Score for Tail Malformation, Padilla Lab (AID 2284414)
Outline: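 Wild-type zebrafish embryos, one per well in 200 uL 10% Hanks', dosed at 6-8 hpf, sealed, and kept at 26 C on a 14:10 h light cycle. Chemical was rinsed out at 5 dpf. Blinded brightfield scoring of tail defects followed at 6 dpf.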

[6] = CCTE_Padilla_ZF_Score.Blood_pooling: CCTE's 144 Hour Post-fertilization zebrafish Assay Score for Blood Pooling, Padilla Lab (AID 2284415)
Outline: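 Wild-type outbred zebrafish embryos, one per well in 10% Hanks', exposed from 6–8 hpf in sealed plates at 26C on 14:10 h light:dark, rinsed at 5 dpf. Blinded stereomicroscope scoring of blood pooling at 6 dpf; gain-of-signal versus DMSO.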

[7] = CCTE_Padilla_ZF_Score.Any: CCTE's 144 Hour Post-fertilization zebrafish Assay Score for Any Mortality or Malformation, Padilla Lab (AID 2284416)
Outline: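 Wild-type zebrafish embryos with chorions, one per well in 10% Hanks' from 6–8 hpf, dosed in sealed plates at 26 C, 14:10 h light:dark; rinsed at 5 dpf; blinded scoring at 6 dpf for death or malformation, versus DMSO.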

[8] = system: SRY-box transcription factor 2 (SOX2) Protein Expression, Deisenroth Lab, SOX2 (gene 6657); assay: CCTE_Deisenroth_DEVTOX-GLR_Endo_SOX2: CCTE's DevTox GLR-Endo Assay Evaluation of SRY-box transcription factor 2 (SOX2) Protein Expression, Deisenroth Lab (AID 2284412; active = hit-call score of the fitted dose curve at least 0.9, where 1 is the maximum)
Outline: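 RUES2-GLR human pluripotent cells were seeded 24 h, then differentiated 48 h with two chemical exposures 24 h apart. Cells were fixed, nuclei stained and imaged by high-content microscopy. Endpoint is %SOX2+ cells over cell count, minus 0.2% DMSO control; 10-point series 1 nM–200 uM.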

[9] = system: SRY-box transcription factor 17 (SOX17) Protein Expression, Deisenroth Lab, SOX17 (gene 64321); assay: CCTE_Deisenroth_DEVTOX-GLR_Endo_SOX17: CCTE's DevTox GLR-Endo Assay Evaluation of SRY-box transcription factor 17 (SOX17) Protein Expression, Deisenroth Lab (AID 2284413)
Outline: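 Seed RUES2-GLR cells 24 h; start endoderm differentiation; dose at 0 and 24 h (1 nM - 200 uM, 10 points); fix at 48 h, stain nuclei, image 5 fields/well; compute SOX17+/total cells vs 0.2% DMSO.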

[10] = system: Brachyury (BRA) Protein Expression, TBXT (gene 6862); assay: CCTE_Deisenroth_DEVTOX-GLR_Endo_BRA: CCTE's DevTox GLR-Endo Assay Evaluation of Brachyury (BRA) Protein Expression, Deisenroth Lab (AID 2284417)
Outline: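 RUES2-GLR pluripotent cells differentiated 48 h with two chemical exposures 24 h apart, 10-point range 1 nM - 200 uM. Percentage of BRA+ cells per total count by high-content imaging, minus 0.2% DMSO control.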

[11] = CCTE_Deisenroth_DEVTOX-GLR_Endo_CellCount: Viability Assessment in CCTE's DevTox GLR-Endo Assay, Deisenroth Lab (AID 2284420)
Outline: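 Human pluripotent RUES2-GLR line; 24 h pre-seed; 48 h endoderm-directed differentiation; 2 doses, q24h; 10 conc., 1 nM - 200 uM; fix + nuclear dye; 5 fields/well imaged; readout = nuclei count, % change vs 0.2% DMSO; n=4.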

[12] = system: SRY-box transcription factor 17 (SOX17) Protein Expression, Deisenroth Lab, SOX17 (gene 64321); assay: CCTE_Deisenroth_DEVTOX-GLR_Pluri_SOX17: CCTE's DevTox GLR-Pluri Assay Evaluation of SRY-box transcription factor 17 (SOX17) Protein Expression, Deisenroth Lab (AID 2284427; active = hit-call score of the fitted dose curve at least 0.9, where 1 is the maximum)
Outline: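 Human RUES2-GLR pluripotent line; 24 h seeding, 48 h defined-media differentiation, 2 doses q24h, 10 conc 1 nM - 200 uM. Fix, nuclear stain, image 5 fields/well. Endpoint = %SOX17+ minus 0.2% DMSO; n=4.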

[13] = system: SRY-box transcription factor 2 (SOX2) Protein Expression, Deisenroth Lab, SOX2 (gene 6657); assay: CCTE_Deisenroth_DEVTOX-GLR_Pluri_SOX2: CCTE's DevTox GLR-Pluri Assay Evaluation of SRY-box transcription factor 2 (SOX2) Protein Expression, Deisenroth Lab (AID 2284428)
Outline: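 Steps: seed RUES2-GLR cells for 24 h; start 48 h differentiation in defined media; dose test chemicals at 0 and 24 h (1 nM–200 uM); fix, stain nuclei, image; compute SOX2+ percentage against 0.2% DMSO wells.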

[14] = system: Brachyury (BRA) Protein Expression, Deisenroth Lab, TBXT (gene 6862); assay: CCTE_Deisenroth_DEVTOX-GLR_Pluri_BRA: CCTE's DevTox GLR-Pluri Assay Evaluation of Brachyury (BRA) Protein Expression, Deisenroth Lab (AID 2284429; active = hit-call score of the fitted dose curve at least 0.9, where 1 is the maximum)
Outline: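 An inducible fluorescent BRA reporter in RUES2-GLR cells tracks mesoderm differentiation. Compounds (10 concentrations, 1 nM - 200 uM) are dosed twice within a 48-h differentiation. The endpoint subtracts the 0.2% DMSO control from percent BRA+ cells.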

[15] = CCTE_Deisenroth_DEVTOX-GLR_Pluri_CellCount: Viability Assessment in CCTE's DevTox GLR-Pluri Assay Evaluation of Total Cell Counts, Deisenroth Lab (AID 2284430)
Outline: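 RUES2-GLR human pluripotent cells, seeded 24 h, then differentiated 48 h with two chemical exposures 24 h apart; 10-point series 1 nM - 200 uM. Fixed, nuclear-stained, imaged (5 fields/well); nuclei count as % change vs 0.2% DMSO.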

Compound: Oc1c(Br)cc(Br)cc1Br
- AC50 (TTR (gene 7276)): 0.0287 µM (active)

Compound: Nc1ccc(N)cc1
- AC50 (TTR (gene 7276)): 2.42 µM (active)

Compound: CCOP(=S)(OCC)O/N=C(\C#N)c1ccccc1
- AC50 (TTR (gene 7276)): 2.07 µM (active)

Compound: C=CCOC(F)(C(F)(F)F)C(F)(F)F
- outcome [1]: inactive
- outcome [2]: inactive
- outcome [3]: inactive
- outcome [4]: inactive
- outcome [5]: inactive
- outcome [6]: inactive
- outcome [7]: inactive

Compound: O=C1c2ccccc2C(=O)C1C(=O)C(c1ccccc1)c1ccc(Cl)cc1 (stereo not drawn)
- AC50 (TTR (gene 7276)): 3.48 µM (active)

Compound: COc1nn(C(=O)NS(=O)(=O)c2ccccc2OC(F)(F)F)c(=O)n1C
- AC50 (TTR (gene 7276)): 9.99 µM (active)

Compound: COC(F)(C(F)(F)C(F)(F)F)C(F)(C(F)(F)F)C(F)(F)F (stereo not drawn)
- outcome [1]: inactive
- outcome [2]: inactive
- outcome [3]: inactive
- outcome [4]: inactive
- outcome [5]: inactive
- outcome [6]: inactive
- outcome [7]: inactive

Compound: CCCCCCCCCCCCOS(=O)(=O)O
- AC50 (TTR (gene 7276)): 2.56 µM (active) and 5.11 µM (active)

Compound: Cc1cc(Cl)ccc1OCCCC(=O)O
- AC50 (TTR (gene 7276)): 2.64 µM (active)

Compound: O=S(=O)(F)C(F)(F)C(F)(F)C(F)(F)C(F)(F)F
- outcome [1]: inactive
- outcome [2]: inactive
- outcome [3]: inactive
- outcome [4]: inactive
- outcome [5]: inactive
- outcome [6]: inactive
- outcome [7]: inactive

Compound: O=C(O)COc1cc(Cl)c(Cl)cc1Cl
- AC50 (TTR (gene 7276)): 0.692 µM (active)

Compound: O=[N+]([O-])c1ccccc1O
- AC50 (TTR (gene 7276)): 34.8 µM (active) and 21.1 µM (active)

Compound: NC(=O)c1ccc(N)nc1
- AC50 [8]: 71.1 µM (active)
- AC50 [9]: 21 µM (active)
- AC50 [10]: 68.7 µM (active)
- AC50 [11]: 30.6 µM (active)
- outcome [12]: inactive
- AC50 [13]: 38.1 µM (active)
- AC50 [14]: 100 µM (active)
- outcome [15]: inactive

Compound: O=C(NC(=O)c1c(F)cccc1F)Nc1cc(Cl)c(OC(F)(F)C(F)C(F)(F)F)cc1Cl (stereo not drawn)
- AC50 (TTR (gene 7276)): 2.76 µM (active)

Compound: Oc1cc(Cl)c(Cl)cc1Cl
- AC50 (TTR (gene 7276)): 0.114 µM (active)

Compound: CCCCCCCCCCCCc1cccc(S(=O)(=O)O)c1
- AC50 (TTR (gene 7276)): 6.89 µM (active)

Compound: Cc1cc(Cl)ccc1O
- AC50 (TTR (gene 7276)): 14.9 µM (active)

Compound: O=S1(=O)OC(c2cc(Br)c(O)c(Br)c2)(c2cc(Br)c(O)c(Br)c2)c2ccccc21
- AC50 (TTR (gene 7276)): 0.109 µM (active)

Compound: O=C(CBr)c1ccc(O)cc1
- AC50 (TTR (gene 7276)): 4.69 µM (active)

Compound: CCOCn1c(-c2ccc(Cl)cc2)c(C#N)c(Br)c1C(F)(F)F
- AC50 (TTR (gene 7276)): 0.0346 µM (active)

Compound: CC(F)(F)CC(F)(F)F
- outcome [1]: inactive
- outcome [2]: inactive
- outcome [3]: inactive
- outcome [4]: inactive
- outcome [5]: inactive
- outcome [6]: inactive
- outcome [7]: inactive

Compound: O=[N+]([O-])c1ccc(Cl)c([N+](=O)[O-])c1
- AC50 (TTR (gene 7276)): 4.83 µM (active)
